The list is not random: actives were taken first. Their share in the collection is about 7.9%.
KB-3-1 cytotox: kills parental KB-3-1 adenocarcinoma cells; KB-3-1 viability, CellTiter-Glo ATP luminescence, 72 h; Potency, µM (doses to about 46.1 µM), actives largely listed as cytotoxic; 400,000 tested, 1.4% active; AID 1347075; note: % is set by controls: 0 for no effect and ±100 for the full control effect; nearly all actives have a fitted effect of over 60% in size
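Viability of parental KB-3-1 cells, measured by CellTiter-Glo luminescence, followed a 72 h incubation at 37 °C with pinned compounds in phenol-red-free DMEM containing 10% FBS.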
HT1080 IDH1KD tx: toxicity to HT-1080 IDH1 knockdown cells (counter line). 360,000 tested, 2% active. Potency, µM (series often up to 46.1 µM), for the others: at the top dose activity, negative = toxicity, actives largely listed as cytotoxic. HT-1080 IDH1 knockdown viability, ATP luminescence, 48 h. AID 686971;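 note: 0% = DMSO wells and -100% = cell-free medium wells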
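HT-1080-IDH1KD cells (IDH1 knocked down), 750/well in RPMI with 5% FBS, treated with compound 48 h at 37 degrees C. Viability by CellTiter-Glo luminescence, normalised to DMSO and no-cell wells; concentration-response curves classed.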
MCF10A rerep: induces DNA re-replication in MCF 10a normal breast cells; MCF 10A DNA re-replication, Hoechst nuclear intensity, 48 h; Potency, µM (top dose mostly 46.1 µM), inactives show top-dose activity, positive = re-replication, actives largely listed as activators; 350,000 tested, 2.9% active; note: % of control where 0% means no effect; nearly all actives have a fitted effect of over 50% in size
SW480 rerep: DNA re-replication induction in SW480 cells. SW480 DNA re-replication, Hoechst DNA content imaging, 48 h. Potency, µM (titrated, usually from 46.1 µM), for the others: at the top dose re-replication activation, usual class: activators. 340,000 tested, 1.8% active. AID 624297; note: % of control where 0% means no effect; nearly all actives have a fitted effect of over 55% in size
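Treated cells incubate 48 hr (37 C, 5% CO2), are stained 40 min with Hoechst, and nuclear fluorescence is enumerated; a rise in nuclei with high DNA signal marks re-replication.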
KB-V1 MDR tox: KB-V1 MDR subline cytotoxicity. KB-V1 MDR cells viability, CellTiter-Glo, 72 h. Potency, µM (top dose mostly 46.1 µM), most hits filed as cytotoxic. 400,000 tested, 3.4% active; note: % is set by controls: 0 for no effect and ±100 for the full control effect; nearly all actives have a fitted effect of over 60% in size
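KB-V1, DMEM (no phenol red) + 10% FBS; cpd pin-transferred, titration series; 72 h, 37 degrees C; CellTiter-Glo, luminescence. Data normalized, curve-fit.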
HT1080NT lethal: kills 2HG-producing HT-1080-NT fibrosarcoma cells; HT-1080-NT fibrosarcoma viability, CellTiter-Glo ATP luminescence, 48 h; Potency, µM (top dose mostly 46.1 µM), inactives show at the top dose activity, negative = less viability, actives largely listed as cytotoxic; 360,000 tested, 1.6% active;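 note: NT is the 2HG producing partner of a matched IDH1 knockdown line; 0% = DMSO-treated cells and -100% = media-only wells without cells; nearly all actives have a fitted effect of over 55% in size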
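HT-1080-NT fibrosarcoma cells (2HG-overproducing), 750 cells/well in RPMI with 5% FBS, dosed after 2 h and incubated 48 h at 37C. CellTiter-Glo luminescence normalized to DMSO and no-cell wells; concentration-response curves fitted and classed.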
Starred values were filed as active, the others as inactive. Calls come from the whole dose curve; as a rule, active = well fitted curve in the direction sought with a large enough effect; inconclusive = small, poorly fitted or top-dose-only effect, or another doubt; inactive = no such curve, though single readings can be large; an effect the other way counts as inactive or inconclusive. Potency is the fitted concentration of half-maximal effect.

How did CC(=O)OC12COC1CC(O)C1(C)C(=O)C(O)C3=C(C)C(O)CC(O)(C(OC(=O)c4ccccc4)C21)C3(C)C (stereo unspecified) do in these assays?
KB-3-1 cytotox: 0.52µM*; HT1080 IDH1KD tx: inconclusive; MCF10A rerep: 0.82µM*; SW480 rerep: 8.2µM*; KB-V1 MDR tox: inactive; HT1080NT lethal: inconclusive

How did CCOC(=O)C1=C(N)OC(C)=C(C(=O)OCCOC)C12C(=O)Nc1ccccc12 (stereo unspecified) do in these assays?
KB-3-1 cytotox: inactive; HT1080 IDH1KD tx: 10%; MCF10A rerep: -1%; SW480 rerep: -10%; KB-V1 MDR tox: inactive; HT1080NT lethal: inconclusive

How did O=c1c2ccccc2nc(-c2cccs2)n1-c1ccccc1 do in these assays?
KB-3-1 cytotox: inactive; HT1080 IDH1KD tx: -1%; MCF10A rerep: 19%; SW480 rerep: -4%; KB-V1 MDR tox: inconclusive; HT1080NT lethal: -2%

Results for CCCCNC(=O)Nc1ccc(C(O)(C(=O)OC)C(F)(F)F)cc1 (stereo unspecified) ?
KB-3-1 cytotox: inactive; HT1080 IDH1KD tx: -2%; MCF10A rerep: 6%; SW480 rerep: -8%; KB-V1 MDR tox: inactive; HT1080NT lethal: 1%

How did OC(CCNCCc1c[nH]c2ccccc12)C(F)(F)Cl (stereo unspecified) do in these assays?
KB-3-1 cytotox: inactive; HT1080 IDH1KD tx: 11%; MCF10A rerep: -4%; SW480 rerep: 2%; KB-V1 MDR tox: inactive; HT1080NT lethal: 6%

How did O=C(/C=C/c1ccc2c(c1)OCO2)c1c(O)n(CCc2ccccc2)c(=O)[nH]c1=O do in these assays?
KB-3-1 cytotox: inconclusive; HT1080 IDH1KD tx: 0%; MCF10A rerep: 12µM*; SW480 rerep: inconclusive; KB-V1 MDR tox: 13µM*; HT1080NT lethal: 0%

What do the screens show for `CC12CCC(=O)C=C1CC(N1CC1)C1C2CCC2(C)C(O)CCC12` (stereo unspecified)?
KB-3-1 cytotox: inconclusive; HT1080 IDH1KD tx: 2%; MCF10A rerep: 26%; SW480 rerep: inconclusive; KB-V1 MDR tox: inconclusive; HT1080NT lethal: 10%

How did COC(=O)C1=C(c2ccccc2OCc2ccccc2)C[C@@H]2CC[C@H]1N2C do in these assays?
KB-3-1 cytotox: inactive; HT1080 IDH1KD tx: -13%; KB-V1 MDR tox: inactive; HT1080NT lethal: -8%

What do the screens show for `COc1ccc(C(=O)N2Cc3cnnn3-c3ccccc3C2C#N)cc1` (stereo unspecified)?
KB-3-1 cytotox: inactive; HT1080 IDH1KD tx: 12%; MCF10A rerep: 2%; SW480 rerep: inconclusive; KB-V1 MDR tox: inactive; HT1080NT lethal: 16%

What do the screens show for `Fc1ccc(C(OCCN2CCCC2)c2ccc(F)cc2)cc1`?
KB-3-1 cytotox: inactive; HT1080 IDH1KD tx: -10%; MCF10A rerep: inconclusive; SW480 rerep: 0%; KB-V1 MDR tox: inconclusive; HT1080NT lethal: -11%

What do the screens show for `CCCCCn1c(N)c(C(=O)NCc2cccs2)c2nc3ccccc3nc21`?
KB-3-1 cytotox: inconclusive; HT1080 IDH1KD tx: inconclusive; MCF10A rerep: 5.2µM*; SW480 rerep: 2.6µM*; KB-V1 MDR tox: 13µM*; HT1080NT lethal: inconclusive

How did O=C(c1cccc(N2CCCC2=O)c1)N1CCC2(CC1)OCCO2 do in these assays?
KB-3-1 cytotox: inactive; HT1080 IDH1KD tx: 8%; MCF10A rerep: 0%; SW480 rerep: 2%; KB-V1 MDR tox: inactive; HT1080NT lethal: 12%

Results for C=CCn1c(O)c(C(C)=Nc2ccc(N(C)C)cc2)c(=O)[nH]c1=O ?
KB-3-1 cytotox: inconclusive; HT1080 IDH1KD tx: -19%; MCF10A rerep: inconclusive; SW480 rerep: inconclusive; KB-V1 MDR tox: inactive; HT1080NT lethal: -4%

Results for O=C(c1c[nH]cc1-c1ccccc1)c1cccc2ccccc12 ?
KB-3-1 cytotox: inactive; HT1080 IDH1KD tx: 15µM*; MCF10A rerep: 17%; SW480 rerep: 22%; KB-V1 MDR tox: inactive; HT1080NT lethal: 23µM*
